aSyn rescue = rescues yeast growth from alpha-synuclein toxicity | Yeast expressing alpha-synuclein, growth rescue, BacTiter-Glo, 24 h | Potency, µM (titrated, usually from 46.1 µM), inactives show at the top dose growth rescue (activation), hits mostly activators | 370,000 compounds, 0.14% hits | AID 652106; further: potency means the concentration at half of the fitted maximal effect; % of control where 0% means no effect; nearly all actives have a fitted effect of over 65% in size
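Screening used galactose-induced yeast with toxic alpha-synuclein levels, exposed to compound for 24 hr at 30 deg C. Cell growth, read with BacTiter-Glo luminescence, gave the measured signal.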
pAkt inh = blocks phosphorylation of Akt | AID 651550 | activity change, % for hits at 50 µM | 360,000 compounds, 0.32% hits | Neuro2A IGF-stimulated pAkt S473 HTRF, 20 min; active compounds read low; in the data active means activity change below about -80%; inconclusive means mostly about -51% to -80%; further: on the % scale 0 is the no-effect control and ±100 the full control effect
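Single-point screen (50 µM final compound) in Neuro2A cells stimulated 20 min with 6 nM IGF at 37 deg C. After lysis, Ser473-phosphorylated Akt read by HTRF (ex 330 nm, em 615/665 nm) as the 665/615 ratio.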
TDP-43 yeast inh = rescues yeast growth from TDP-43 toxicity. Potency, µM (doses to about 46.1 µM), for the others: at the top dose growth rescue (activation), most hits filed as activators. TDP-43 expressing yeast growth rescue, BacTiter-Glo, 24 h. 410,000 compounds, 1.8% hits. AID 652104; further: potency means the concentration at half of the fitted maximal effect; % of control where 0% means no effect; nearly all actives have a fitted effect of over 50% in size
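Growth rescue of TDP-43-toxic yeast measured as ATP luminescence (BacTiter-Glo). Cells grown to mid-log in raffinose, induced in galactose at OD600=0.02, exposed to compound 24 hr at 30 deg C.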
FUS suppressor = FUS proteinopathy suppression in yeast; S. cerevisiae FUS-expressing, growth rescue, OD600, 24 h; Potency, µM (top dose mostly 76.6 µM), hits mostly activators; 390,000 compounds, 0.24% hits; AID 1347120;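 further: potency means the concentration at half of the fitted maximal effect; plate controls were DMSO vehicle for no effect and reference control for full effect; nearly all actives have a fitted effect of over 55% in size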
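Read-out: OD at 600 nm after 24hr at 30C, reporting rescue of FUS-induced yeast toxicity. Cells at OD 0.005 in galactose (2%) minimal medium; compounds tested in a dilution series; CP55940 titration from 92uM final as control.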
Abeta yeast res = A-beta toxicity reversal in yeast; yeast expressing A-beta42, growth rescue, OD600, 48 h; response scale: 0% DMSO, 100% iron-clioquinol control; Potency, µM (highest dose often 46.1 µM), usual class: activators; 410,000 compounds, 0.063% hits; AID 1347071; further: potency means the concentration at half of the fitted maximal effect; nearly all actives have a fitted effect of over 55% in size
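Yeast A-beta toxicity model in growth medium with pinned compounds, 48 h at 30 C; growth read as absorbance at 600 nm. Normalized to FeCl3/clioquinol equimolar mix (positive) and DMSO (negative).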
An asterisk follows results filed as active; i = inactive; ? = inconclusive; nt = no result given; ! = not confirmed by another sample. This is a sample that favours compounds with a hit; in the whole collection about 2.3% have one here. Unless noted, the call rests on the fitted dose curve; in most records, active means well fitted curve in the direction sought with a large enough effect; inconclusive means small, poorly fitted or top-dose-only effect, or another doubt; inactive means no such curve, though single readings can be large; an effect the other way counts as inactive or inconclusive.

SMILES | aSyn rescue | pAkt inh | TDP-43 yeast inh | FUS suppressor | Abeta yeast res
Cc1c(C(=O)OCC(=O)Nc2ccc(N3CCOCC3)cc2)oc2ccccc12 | -6% | i | 11% | i | i
OC(c1ccco1)c1nc(-c2ccc(F)c(Cl)c2)cs1 (centres undefined) | 1% | i | 13µM* | i | i
O=CNc1cc(-c2cccc(F)c2)cn2c(-c3ccc(F)cc3)cnc12 | -7% | i | 18µM* | i | i
CCCCOc1ccc(C(=O)NCCS(=O)(=O)N2CCN(c3ccc(F)cc3)CC2)cc1 | nt | nt | 17% | i | i
Cc1cccc(N2CCN(CCCNC(=O)c3nnc(Cc4c(F)cccc4Cl)o3)CC2C)c1 (centres undefined) | nt | nt | 12% | i | i
C/C(=N\O)c1ccc2c3c([nH]c2c1)CCCC3 | -12% | -90%* | 2% | i | i
COc1ccc(NC(=O)C2Cc3c(-c4ccc(Cl)cc4)ccnc3O2)cn1 (centres undefined) | 14% | i | 35µM* | i | i
CCCN1C(=O)c2ccc(C(=O)Nc3nccs3)cc2C1=O | 1% | -111%* | -12% | i | i
O=C(OC(c1ccccc1)c1nccc2ccccc12)c1cc([N+](=O)[O-])cc([N+](=O)[O-])c1 (centres undefined) | 9% | i | 6.3µM* | nt | i
Cc1ccc(C)c(OCCC(=O)N2CCN(S(=O)(=O)c3cc(F)ccc3F)CC2)c1 | 0% | i | 18µM* | i | i
CCOc1ccccc1C(=O)NCc1nc2cccnc2n1Cc1ccc(C)cc1 | nt | nt | 16µM* | i | i
Nc1[nH]ncc1N=Nc1ccc(Cl)cc1 | 15% | i | 18µM* | i | i
CCOC(=O)c1ccccc1NC(=O)N(C)CCc1c(C)nn(CC)c1C | nt | nt | ? | i | i
Cc1c(/C=C(\C#N)C(=O)Nc2cccc(Cl)c2)c2ccccc2n1Cc1ccccc1 | nt | nt | 0% | i | i
O=C1c2ccccc2C(=O)N1CCSc1n[nH]c(=S)s1 | 10% | i | 20µM* | nt | i
O=S(=O)(NCC(c1ccco1)N1CCN(c2ccccc2)CC1)c1ccccc1 (centres undefined) | nt | nt | -8% | i | i
COc1ccc(-c2cc(NC=O)c3ncc(-c4cccc(C(F)(F)F)c4)n3c2)c(OC)c1 | -6% | i | 16µM* | ? | i
COc1ccc(OCc2ccc(-c3nc(C#N)c(NC(C)c4ccccc4)o3)o2)cc1 (centres undefined) | nt | nt | -3% | i | i
COc1ccc(-c2cc(C(F)(F)F)n3nc(C(=O)Nc4cc(C(F)(F)F)ccc4Cl)cc3n2)cc1OC | nt | nt | -4% | i | i
COc1ccc(OC)c(NC(=O)N2CCN(S(=O)(=O)c3ccc4c(ccn4C)c3)CC2)c1 | ? | nt | 19% | ? | i
COc1ccc(F)cc1S(=O)(=O)n1nnc2ccccc21 | ? | i | 10µM* | ? | i
NC(=O)CNC(=O)C1CCCc2c1[nH]c1ccc(Cl)cc21 (centres undefined) | 0% | i | -4% | i | i
COc1cc(-c2cc3nc(NCCN(C)C)ccn3n2)cc(OC)c1OC | -1% | i | -3% | i | i
CCCOc1ccc(C(=O)NNC(=S)NC(C)=O)cc1 | 4µM* | i | 11µM* | i | ?
COc1ccccc1-c1sc2cc3c(cc2c1C#CCO)OCO3 | 0% | i | 22µM* | ? | i
SMILES | aSyn rescue | pAkt inh | TDP-43 yeast inh | FUS suppressor | Abeta yeast res
COC(=O)c1ccc(OCC(=O)c2ccccc2OC)cc1 | 0% | i | 11µM* | i | i
O=C(NC1CCSc2ccccc21)c1cccc(Cl)c1 (centres undefined) | 4% | i | 5.6µM* | i | i
COc1ccc(C2=CC(=O)C[C@H](c3ccc(F)cc3)C2)cc1OC | 0% | i | 22µM* | i | i
N/C(=N\OC(=O)CC1CCCCC1)c1ccccn1 | 4% | i | 16µM* | i | i
Cc1ccccc1OCc1ccc(-c2nc(C#N)c(N3CCC(C(N)=O)CC3)o2)o1 | nt | nt | ? | i | i
O=C(CCSc1ccc(Br)cc1)c1ccc(O)cc1 | 2% | i | 11µM* | i | i
O=C(Nc1nc2ccsc2c(=O)s1)c1ccco1 | -10% | i | 5% | i | i
Cc1cccc(N(C)S(=O)(=O)c2nnc(NC(=O)C(C)(C)C)s2)c1 | nt | nt | 12% | i | i
COc1ccc(NC(=O)C2Cc3c(-c4ccc(Cl)cc4)ccnc3O2)cc1OC (centres undefined) | 6% | i | 35µM* | i | i
Cc1cc(Nc2ncc(Cl)cc2Cl)n(-c2ccccc2)n1 | -27% | i | 7.1µM* | i | i
COc1ccccc1N1CCN(C(=O)Cn2c(=O)n3nc(-c4cccc(C)c4)nc3c3ccccc32)CC1 | nt | nt | 19% | i | i
CC(=O)c1ccc(NC(=S)N2CCC(Cc3ccccc3)CC2)cc1 | 15% | i | 25µM* | i | ?
COc1ccc2[nH]c(C(=O)O)c(NS(=O)(=O)c3ccc(Cl)s3)c2c1 | -2% | -88%* | -2% | i | i
Cc1cc(C)nc(N/C(=N\S(=O)(=O)Cc2ccccc2)Nc2cccc(Cl)c2C)n1 | -3% | -118%* | 0% | i | i
CC(C)C(=O)Nc1sc2c(c1C#N)CCCCC2 | 8% | i | 13µM* | i | i
COc1ccccc1N1CCN(C(=O)c2ccc(-c3ccccc3)cc2)CC1 | 9% | i | 18µM* | i | i
COc1ccc(OC)c(S(=O)(=O)NCCc2csc3nc(-c4ccccc4)nn23)c1 | nt | nt | 9% | i | i
c1cncc(-c2ccc3[nH]ccc3c2)c1 | 1% | i | 10% | i | i
O=C(Nc1c(F)cc(F)cc1Br)c1cc(-c2ccccc2)on1 | 5% | i | 15% | i | i
Cc1cc(C)cc(-n2c(SCC(=O)Nc3ccccc3F)nc3c(oc4ccccc43)c2=O)c1 | nt | nt | 9% | i | i
C#CCOc1c(Br)cc(/C=C2/C(=O)ON=C2C)cc1OC | 1% | i | -15% | i | i
CCc1nc2ccc(C(=O)Nc3cccc(OC)c3)cn2c1N(C)CCCc1ccccc1 | -34% | i | 35µM* | ? | i
CC(C)[C@H](N)C(=O)N[C@H]1CCC2C3CC=C4C[C@@H](O)CC[C@]4(C)C3CC[C@@]21C (some centres undefined) | 1% | i | -18% | i | i
N#Cc1ccc(C(=O)N(Cc2ccco2)Cc2cccs2)cc1 | 5% | nt | nt | nt | nt

Screening results as filed in PubChem.
